Activity calls are given as the source filed them. How the source made its calls: active means hit-call score of the fitted dose curve at least 0.9, where 1 is the maximum; inactive means score below 0.9.
read-out: growth arrest and DNA damage 45 (GADD45B), GADD45B (gene 4616); assay: LTEA_HepaRG_GADD45B: Life Technologies and Expression Analysis (LTEA) Assay for growth arrest and DNA damage 45 (GADD45B) using HepaRG (AID 2283461); details: mRNA level, 48 h; actives raise or lower the signal
Experimental: LTEA_HepaRG is a cell based, multiplexed-readout assay that uses HepaRG, a human liver cell line, with measurements taken at 48 hours after chemical dosing on a 96-well plate.LTEA_HepaRG_GADD45B is one of 102 assay component(s) measured in the LTEA HepaRG cell culture assay. It is a marker of Cell proliferation, survival, death.Data from the assay component LTEA_HepaRG_GADD45B was analyzed into 1 endpoint. This assay endpoint, LTEA_HepaRG_GADD45B, was analyzed with bidirectional fitting relative to DMSO as the negative control and baseline of activity. Using a type of inducible reporter, measures of mRNA induction for gain or loss-of-signal activity can be used to understand regulation of transcription factor activity. To generalize the intended target to other relatable targets, this assay endpoint is annotated to the mutagenicity response intended target family, where the subfamily is Cell proliferation, survival, death.
A total of 1060 chemcials from the ToxCast library were tested in eight-point concentration-response experiments. Cell culture and cytotoxicity assays were conducted at Thermo Fisher Scientific's Custom Services facility (Madison, WI). A single lot of human HepaRG cells (Thermo Fisher Scientific, Frederick, MD) was used for the cell culture experiments. 96-well format collagen type I coated plates of human HepaRG cells were prepared using established methods. Briefly, cryopreserved HepaRG cells were thawed, plated at a density of approximately 100,000 cells/well in HepaRG Thaw, Plate, and General Purpose media (HPRG770, Thermo Fisher Scientific), and incubated for 48 hours. 0.5% DMSO was selected as vehicle control to balance the requisite need of DMSO in HepaRG cultures to maintain differentiation (for example, baseline metabolism, proportions of hepatocytes vs. cholangiocytes), while enabling further hepatic receptor pathway activation (for example, PXR and CAR) in response to chemical exposure. 48 hours after plating, the culture medium was replaced with HepaRG Serum-Free Incudtion Media. Cells were exposed to each test chemical in duplicate and maintained in CO2 incubators for another 48 hours. Chemical plates were thawed to room temperature and 200x concentrations of treatment groups were prepared. 8-point conentration-reponse curves were made with the highest exposure at 100 uM, followed by half-log dilutions, all in 0.5% DMSO. Each test plate contained variouse controls, induction positive controls (1mM phenobarbital), cytotoxicity positive controls ([…] aflatoxin B1), vehicle controls (0.5% DMSO), and total lysis controls (0.5% DMSO). Cell morphology images were taken using an Essen IncuCyte FLR automated microscope, with six 96-well plates imaged in about 24 minutes. Images were captured and exported and JPEG files. Spent culture media was transfered to black-well plates for the LDH assay, and remaining media was sorted at -80 C for later use. Cells were treated with RLT buffer and frozen until shipped for gene expression analysis. Total RNA was isolated from the cell suspension in 75 uL of Buffer RLT (Qiagen, Germantown, MD 20874) by Quintiles/Expression Analysis (Durham, NC) using a custom isolation procedure. Total RNA from each plate well was transferred to a preamplification plate. Fluidigm's 96.96 Dynamic ArrayTM (Fluidigm, Amsterdam, the Netherlands) technology was used for gene expression analyses by quantitative reverse transcription polymerase chain reaction (qRT-PCR, performed by Quintiles/Expression Analysis, Durham, NC)89. Standard TaqManTM Assays (Applied Biosystems/ThermoFisher Scientific, Foster City, CA) were used to assess the expression of 93 genes selected based on their selectivity and sensitivity to important hepatic receptors known to be modulated by environmental chemicals; importance in human hepatocyte functionality; and hepatotoxicity. […]

Compound	AC50	outcome
O=C(O)C1(c2ccc3c(c2)OC[C@H](Cc2ccc(-c4ccccc4)cc2)[C@H]3O)CCCC1	86.9 µM (active)	
CC(C)(C)c1ccccc1O		inactive
CN(C)C(=S)S		inactive
N#Cc1cccnc1		inactive
Clc1cccc(Cl)c1		inactive
CC(C)O.CC(C)O.OCCN(CCO)CCO.OCCN(CCO)CCO.[Ti]		inactive
Clc1cccc(Cl)c1Cl		inactive
OCCN(CCO)CCO		inactive
Cc1cc(C)cc(C)c1		inactive
Oc1c(Cl)cc(Cl)cc1Cl		inactive
COc1ccccc1N		inactive
Oc1cc(Cl)c(Cl)cc1Cl		inactive
O=C(N[C@H]1CN2CCC1CC2)c1ccc2c(c1)OCCO2		inactive
CCCCCCCCCCCCc1cccc(S(=O)(=O)O)c1		inactive

— PubChem BioAssay (EPA / NIEHS)
